Drawing on paper PMC11006913, this text covers binding signal for 14 sequences.

Positions count from the first letter of the chain named.

What all share (test): PBM; 200 nM protein, PBS
Common to all, as to conditions: dsDNA, one strand shown

Test [1] concerns the target HOXB9 (Homo sapiens, UniProt P17482 171-250, T197M).
The target of the next test is T1, VENTX (Homo sapiens, UniProt O95231 78-163).
T1 sequence: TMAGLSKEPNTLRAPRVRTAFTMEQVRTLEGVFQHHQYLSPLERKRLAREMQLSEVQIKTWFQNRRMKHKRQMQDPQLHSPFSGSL

Test [2] concerns the target HOXA7 (Homo sapiens, UniProt P31268 116-202).
Test [3] concerns the target T2, PAX4 (Homo sapiens, UniProt O43316 9-242).
T2 sequence: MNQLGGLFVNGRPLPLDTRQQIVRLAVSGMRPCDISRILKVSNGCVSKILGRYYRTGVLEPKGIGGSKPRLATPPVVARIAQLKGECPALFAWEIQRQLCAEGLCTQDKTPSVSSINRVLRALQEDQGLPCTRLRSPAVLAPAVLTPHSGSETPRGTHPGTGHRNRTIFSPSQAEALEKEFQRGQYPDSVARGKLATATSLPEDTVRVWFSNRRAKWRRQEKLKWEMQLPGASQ

Test [4] addresses HOXB6 (Homo sapiens, UniProt P17509 132-218, K202E).
Test [5] concerns the target HOXB9 (Homo sapiens, UniProt P17482 171-250).
Test [6] has as its target HOXA2 (Homo sapiens, UniProt O43364 129-215, R185K).
A further test has as its target VAX1 (Homo sapiens, UniProt Q5SQQ9 86-172).
Test [7] concerns the target HOXB9 (Homo sapiens, UniProt P17482 171-250, R186Q).
Test [8] concerns the target T3, PAX4 (Homo sapiens, UniProt O43316 9-242, R227W).
T3 sequence: T2 sequence with R219W

Test [9] deals with HOXA2 (Homo sapiens, UniProt O43364 129-215, Y150S).
Chain of HOXA2 (Homo sapiens, UniProt O43364 129-215, Y150S) (O43364 129-215 Y150S): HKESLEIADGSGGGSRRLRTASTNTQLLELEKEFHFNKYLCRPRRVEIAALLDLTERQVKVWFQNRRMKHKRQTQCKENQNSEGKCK
The target of test [10] is HOXA7 (Homo sapiens, UniProt P31268 116-202, W177C).
Chain of HOXA7 (Homo sapiens, UniProt P31268 116-202, W177C) (P31268 116-202 W177C): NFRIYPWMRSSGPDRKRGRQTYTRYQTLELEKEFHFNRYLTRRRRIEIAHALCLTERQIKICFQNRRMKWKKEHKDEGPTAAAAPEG
Test [11] concerns the target HOXA2 (Homo sapiens, UniProt O43364 129-215).
The target of test [12] is HOXB6 (Homo sapiens, UniProt P17509 132-218).
Chain of HOXB6 (Homo sapiens, UniProt P17509 132-218) (P17509 132-218): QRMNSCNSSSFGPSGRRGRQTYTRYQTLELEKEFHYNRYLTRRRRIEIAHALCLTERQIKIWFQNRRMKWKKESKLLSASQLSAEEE
A further test concerns the target HOXC10 (Homo sapiens, UniProt Q9NYD6 254-340, K271E).
The target in test [13] is HOXC9 (Homo sapiens, UniProt P31274 178-260, K195R).
Chain of HOXC9 (Homo sapiens, UniProt P31274 178-260, K195R) (P31274 178-260 K195R): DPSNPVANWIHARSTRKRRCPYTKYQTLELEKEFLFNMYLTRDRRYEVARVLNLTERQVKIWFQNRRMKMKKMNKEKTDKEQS
For test [14], the target named is HOXC9 (Homo sapiens, UniProt P31274 178-260).
Chain of HOXC9 (Homo sapiens, UniProt P31274 178-260) (P31274 178-260): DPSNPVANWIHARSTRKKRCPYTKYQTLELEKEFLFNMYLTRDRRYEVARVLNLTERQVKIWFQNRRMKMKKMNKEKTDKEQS
In test [15] the target is HOXC9 (Homo sapiens, UniProt P31274 178-260, R193K).
Chain of HOXC9 (Homo sapiens, UniProt P31274 178-260, R193K) (P31274 178-260 R193K): as the sequence (P31274 178-260) above, with R16K counted along it
Test [16] deals with HOXC9 (Homo sapiens, UniProt P31274 178-260, R222W).
Chain of HOXC9 (Homo sapiens, UniProt P31274 178-260, R222W) (P31274 178-260 R222W): as the sequence (P31274 178-260) above, with R45W counted along it

Chain of HOXA2 (Homo sapiens, UniProt O43364 129-215, R185K) (O43364 129-215 R185K): as the sequence (O43364 129-215 Y150S) above, with S22Y, R57K counted along it
Chain of HOXB6 (Homo sapiens, UniProt P17509 132-218, K202E) (P17509 132-218 K202E): as the sequence (P17509 132-218) above, with K71E counted along it
Chain of HOXA7 (Homo sapiens, UniProt P31268 116-202) (P31268 116-202): as the sequence (P31268 116-202 W177C) above, with C62W counted along it
Chain of HOXB9 (Homo sapiens, UniProt P17482 171-250, T197M) (P17482 171-250 T197M): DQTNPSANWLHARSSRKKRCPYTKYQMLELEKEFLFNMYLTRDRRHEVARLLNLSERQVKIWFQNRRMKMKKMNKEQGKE
Chain of VAX1 (Q5SQQ9 86-172): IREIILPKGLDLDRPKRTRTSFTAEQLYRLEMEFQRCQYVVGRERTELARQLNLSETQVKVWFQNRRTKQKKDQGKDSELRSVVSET
Chain of HOXA2 (Homo sapiens, UniProt O43364 129-215) (O43364 129-215): as the sequence (O43364 129-215 Y150S) above, with S22Y counted along it
Chain of HOXC10 (Q9NYD6 254-340 K271E): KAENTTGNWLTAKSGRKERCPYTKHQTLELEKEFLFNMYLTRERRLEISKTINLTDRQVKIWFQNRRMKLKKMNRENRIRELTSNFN
Chain of HOXB9 (Homo sapiens, UniProt P17482 171-250) (P17482 171-250): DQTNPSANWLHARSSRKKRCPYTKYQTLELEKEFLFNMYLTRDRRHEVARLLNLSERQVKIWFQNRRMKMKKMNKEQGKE
Chain of HOXB9 (Homo sapiens, UniProt P17482 171-250, R186Q) (P17482 171-250 R186Q): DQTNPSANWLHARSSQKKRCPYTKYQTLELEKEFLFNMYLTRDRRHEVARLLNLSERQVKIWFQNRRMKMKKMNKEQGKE

In the case of ACCAATTA, the binding signal with HOXB9 [1] was 9.73 upbm affinity estimate (log intensity, higher = more binding, comparable within an allelic series); with VENTX it was 12.8 upbm affinity estimate (log intensity, higher = more binding, comparable within an allelic series); with HOXA7 [2] it was 11.2 upbm affinity estimate (log intensity, higher = more binding, comparable within an allelic series); with PAX4 [3], 12.2 upbm affinity estimate (log intensity, higher = more binding, comparable within an allelic series); with HOXB6 [4], 9.84 upbm affinity estimate (log intensity, higher = more binding, comparable within an allelic series); with HOXB9 [5], 11.1 upbm affinity estimate (log intensity, higher = more binding, comparable within an allelic series). Also, the binding signal is 13.2 upbm affinity estimate (log intensity, higher = more binding, comparable within an allelic series) with HOXA2 [6]; 12.8 upbm affinity estimate (log intensity, higher = more binding, comparable within an allelic series) with VAX1; 10.9 upbm affinity estimate (log intensity, higher = more binding, comparable within an allelic series) with HOXB9 [7]; 10.8 upbm affinity estimate (log intensity, higher = more binding, comparable within an allelic series) with PAX4 [8]; 10.9 upbm affinity estimate (log intensity, higher = more binding, comparable within an allelic series) with HOXA2 [9]; 8.84 upbm affinity estimate (log intensity, higher = more binding, comparable within an allelic series) in the test with HOXA7 [10]. The binding signal was 12.1 upbm affinity estimate (log intensity, higher = more binding, comparable within an allelic series) with HOXA2 [11] and 11.7 upbm affinity estimate (log intensity, higher = more binding, comparable within an allelic series) with HOXB6 [12].

In the case of AGCAATTA, the binding signal with HOXB9 [1] was 9.96 upbm affinity estimate (log intensity, higher = more binding, comparable within an allelic series); in the test with VENTX, 12.4 upbm affinity estimate (log intensity, higher = more binding, comparable within an allelic series); with HOXA7 [2] it was 11.7 upbm affinity estimate (log intensity, higher = more binding, comparable within an allelic series); in the test with HOXB6 [4], 9.92 upbm affinity estimate (log intensity, higher = more binding, comparable within an allelic series); with HOXA2 [6], 13.3 upbm affinity estimate (log intensity, higher = more binding, comparable within an allelic series); with HOXC10 it was 11.8 upbm affinity estimate (log intensity, higher = more binding, comparable within an allelic series). Besides, the binding signal in the test with VAX1 is 12.9 upbm affinity estimate (log intensity, higher = more binding, comparable within an allelic series); with HOXA2 [9], 10.8 upbm affinity estimate (log intensity, higher = more binding, comparable within an allelic series); with HOXA7 [10], 8.7 upbm affinity estimate (log intensity, higher = more binding, comparable within an allelic series); in the test with HOXA2 [11] it was 12.5 upbm affinity estimate (log intensity, higher = more binding, comparable within an allelic series); with HOXB6 [12], 12 upbm affinity estimate (log intensity, higher = more binding, comparable within an allelic series).

In the case of ATCAATTA, the binding signal is 10.1 upbm affinity estimate (log intensity, higher = more binding, comparable within an allelic series) with HOXB9 [1]; 12.5 upbm affinity estimate (log intensity, higher = more binding, comparable within an allelic series) with HOXC9 [13]; 12.7 upbm affinity estimate (log intensity, higher = more binding, comparable within an allelic series) in the test with VENTX; 11.7 upbm affinity estimate (log intensity, higher = more binding, comparable within an allelic series) with HOXA7 [2]; 12.4 upbm affinity estimate (log intensity, higher = more binding, comparable within an allelic series) in the test with PAX4 [3]; 10.1 upbm affinity estimate (log intensity, higher = more binding, comparable within an allelic series) with HOXB6 [4]. For the same sequence, the binding signal with HOXB9 [5] is 11.7 upbm affinity estimate (log intensity, higher = more binding, comparable within an allelic series); with HOXC9 [14], 12.6 upbm affinity estimate (log intensity, higher = more binding, comparable within an allelic series); in the test with HOXC9 [15], 12.6 upbm affinity estimate (log intensity, higher = more binding, comparable within an allelic series); with HOXA2 [6], 13.6 upbm affinity estimate (log intensity, higher = more binding, comparable within an allelic series); with HOXC10, 11.9 upbm affinity estimate (log intensity, higher = more binding, comparable within an allelic series); with VAX1, 13.3 upbm affinity estimate (log intensity, higher = more binding, comparable within an allelic series). Also, the binding signal in the test with HOXB9 [7] is 11.5 upbm affinity estimate (log intensity, higher = more binding, comparable within an allelic series); with HOXC9 [16], 11.1 upbm affinity estimate (log intensity, higher = more binding, comparable within an allelic series); in the test with PAX4 [8], 11 upbm affinity estimate (log intensity, higher = more binding, comparable within an allelic series); with HOXA2 [9] it was 10.9 upbm affinity estimate (log intensity, higher = more binding, comparable within an allelic series); with HOXA7 [10] it was 8.98 upbm affinity estimate (log intensity, higher = more binding, comparable within an allelic series); in the test with HOXA2 [11], 12.7 upbm affinity estimate (log intensity, higher = more binding, comparable within an allelic series). Moreover, the binding signal with HOXB6 [12] was 12.1 upbm affinity estimate (log intensity, higher = more binding, comparable within an allelic series).

Take CCTAATTA: the binding signal with VENTX is 13 upbm affinity estimate (log intensity, higher = more binding, comparable within an allelic series); in the test with HOXA7 [2], 11.8 upbm affinity estimate (log intensity, higher = more binding, comparable within an allelic series); with PAX4 [3], 12.6 upbm affinity estimate (log intensity, higher = more binding, comparable within an allelic series); with HOXB6 [4], 10 upbm affinity estimate (log intensity, higher = more binding, comparable within an allelic series); with HOXA2 [6] it was 13.8 upbm affinity estimate (log intensity, higher = more binding, comparable within an allelic series); in the test with HOXC10 it was 11.8 upbm affinity estimate (log intensity, higher = more binding, comparable within an allelic series). For the same sequence, the binding signal with VAX1 was 13.8 upbm affinity estimate (log intensity, higher = more binding, comparable within an allelic series); with PAX4 [8] it was 11.2 upbm affinity estimate (log intensity, higher = more binding, comparable within an allelic series); with HOXA2 [9], 10.8 upbm affinity estimate (log intensity, higher = more binding, comparable within an allelic series); with HOXA7 [10] it was 8.85 upbm affinity estimate (log intensity, higher = more binding, comparable within an allelic series); with HOXA2 [11], 13.2 upbm affinity estimate (log intensity, higher = more binding, comparable within an allelic series); in the test with HOXB6 [12] it was 12.1 upbm affinity estimate (log intensity, higher = more binding, comparable within an allelic series).

Regarding TATTAGAA, the binding signal in the test with PAX4 [3] was 11.3 upbm affinity estimate (log intensity, higher = more binding, comparable within an allelic series).

Regarding TCAATTAA, the binding signal is 12.4 upbm affinity estimate (log intensity, higher = more binding, comparable within an allelic series) with VENTX; 11.5 upbm affinity estimate (log intensity, higher = more binding, comparable within an allelic series) with HOXA7 [2]; 9.94 upbm affinity estimate (log intensity, higher = more binding, comparable within an allelic series) with HOXB6 [4]; 13.2 upbm affinity estimate (log intensity, higher = more binding, comparable within an allelic series) with HOXA2 [6]; 13.3 upbm affinity estimate (log intensity, higher = more binding, comparable within an allelic series) in the test with VAX1; 10.7 upbm affinity estimate (log intensity, higher = more binding, comparable within an allelic series) in the test with HOXA2 [9]. The binding signal with HOXA7 [10] was 8.86 upbm affinity estimate (log intensity, higher = more binding, comparable within an allelic series); with HOXA2 [11], 12.4 upbm affinity estimate (log intensity, higher = more binding, comparable within an allelic series); with HOXB6 [12], 11.9 upbm affinity estimate (log intensity, higher = more binding, comparable within an allelic series).

As for AATTAAGA, the binding signal is 12.2 upbm affinity estimate (log intensity, higher = more binding, comparable within an allelic series) in the test with PAX4 [3] and 10.8 upbm affinity estimate (log intensity, higher = more binding, comparable within an allelic series) in the test with PAX4 [8].

For AATTAGAT, the binding signal in the test with PAX4 [3] was 12.2 upbm affinity estimate (log intensity, higher = more binding, comparable within an allelic series); with PAX4 [8] it was 10.9 upbm affinity estimate (log intensity, higher = more binding, comparable within an allelic series).

On to CAATTACA, for which the binding signal is 9.87 upbm affinity estimate (log intensity, higher = more binding, comparable within an allelic series) with HOXB6 [4] and 11.4 upbm affinity estimate (log intensity, higher = more binding, comparable within an allelic series) with HOXB6 [12].

AATTAAGC: the binding signal with PAX4 [3] is 12.2 upbm affinity estimate (log intensity, higher = more binding, comparable within an allelic series); in the test with PAX4 [8] it was 10.9 upbm affinity estimate (log intensity, higher = more binding, comparable within an allelic series).

As to AATTAGCG, the binding signal with VENTX is 12.3 upbm affinity estimate (log intensity, higher = more binding, comparable within an allelic series); in the test with PAX4 [3], 12.4 upbm affinity estimate (log intensity, higher = more binding, comparable within an allelic series); with VAX1 it was 12.6 upbm affinity estimate (log intensity, higher = more binding, comparable within an allelic series); with PAX4 [8], 11 upbm affinity estimate (log intensity, higher = more binding, comparable within an allelic series).

Regarding CAATTAGG, the binding signal in the test with VENTX was 12.7 upbm affinity estimate (log intensity, higher = more binding, comparable within an allelic series); in the test with HOXA2 [6], 13 upbm affinity estimate (log intensity, higher = more binding, comparable within an allelic series); with VAX1, 12.9 upbm affinity estimate (log intensity, higher = more binding, comparable within an allelic series); in the test with HOXA2 [9], 10.8 upbm affinity estimate (log intensity, higher = more binding, comparable within an allelic series); with HOXA2 [11], 12.1 upbm affinity estimate (log intensity, higher = more binding, comparable within an allelic series).

Turning to AATTAACT, the binding signal with HOXA7 [2] is 11.2 upbm affinity estimate (log intensity, higher = more binding, comparable within an allelic series); with PAX4 [3] it was 12.3 upbm affinity estimate (log intensity, higher = more binding, comparable within an allelic series); with HOXB6 [4], 9.99 upbm affinity estimate (log intensity, higher = more binding, comparable within an allelic series); with PAX4 [8], 10.9 upbm affinity estimate (log intensity, higher = more binding, comparable within an allelic series); with HOXA7 [10] it was 8.89 upbm affinity estimate (log intensity, higher = more binding, comparable within an allelic series); with HOXB6 [12], 11.6 upbm affinity estimate (log intensity, higher = more binding, comparable within an allelic series).

In the case of CAATTAGA, in the test with VAX1, the binding signal was 12.6 upbm affinity estimate (log intensity, higher = more binding, comparable within an allelic series).
